hcGAS lum = human cGAS inhibition; Q8N884; recombinant h-cGAS, ATP depletion, Kinase-Glo luminescence; inhibition, % at 12.5 µM; actives 0.081% (n = 290,000); AID 1259398
mcGAS inh = blocks mouse cGAS activity; recombinant cGAS, Kinase-Glo ATP depletion luminescence; inhibition, % at 12.5 µM; actives 0.15% (n = 160,000); AID 1259399
Target sequence (Q8C6L5 whole entry, looked up): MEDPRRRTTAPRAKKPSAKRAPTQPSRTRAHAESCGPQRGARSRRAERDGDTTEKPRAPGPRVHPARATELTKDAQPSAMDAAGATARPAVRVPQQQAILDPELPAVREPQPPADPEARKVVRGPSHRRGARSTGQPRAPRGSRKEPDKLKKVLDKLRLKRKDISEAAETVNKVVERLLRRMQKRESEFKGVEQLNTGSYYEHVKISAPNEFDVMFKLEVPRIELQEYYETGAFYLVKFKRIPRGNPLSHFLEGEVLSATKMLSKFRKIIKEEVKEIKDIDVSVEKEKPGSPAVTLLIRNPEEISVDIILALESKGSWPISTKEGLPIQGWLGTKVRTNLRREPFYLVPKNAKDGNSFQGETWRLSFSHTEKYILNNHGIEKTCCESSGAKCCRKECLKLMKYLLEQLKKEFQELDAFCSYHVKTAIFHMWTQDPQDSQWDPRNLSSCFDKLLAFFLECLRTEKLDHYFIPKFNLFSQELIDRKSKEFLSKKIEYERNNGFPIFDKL
NPYLR7 agonist = activates Aedes aegypti NPYLR7 receptor. HEK293T NPYLR7/Galpha15, GCaMP6s calcium fluorescence. activation, % at 10 µM. actives 0.15% (n = 270,000). AID 1259423; in the data active = activation above about 40%
Of the large screens only hits and unclear results are named; the others gave an inactive call; ! = not active in a repeat. A selection: hits, their analogues and other compounds. The true share with any hit is near 0.3%. Rule as the data show it, unless noted: active = inhibition above about 40%; inactive = the rest.

COc1ccc(CCNC(=O)c2ccc(-c3cc(-c4cccc(C(F)(F)F)c4)n[nH]3)cc2)cc1	none
C=CCOC(=O)/C(=C\c1ccc2c(c1)OCO2)NC(=O)c1ccccc1OC	none (no result: mcGAS inh)
CCN(CC)CCCC(C)NC(=O)c1cc(-c2ccc(OC)cc2)nc2cc(-c3ccccc3)nn12 (centres undefined)	hcGAS lum 91.2, mcGAS inh 90.5
C=CCN1C=CC(=CC=C(C#N)C#N)C=C1	NPYLR7 agonist 71.9 (no result: mcGAS inh)
COC(=O)CSc1nc2sc3c(c2c(=O)n1C)CCCC3	none (no result: mcGAS inh)
COc1ccc(N2CCN(C(c3cccs3)C(C)NC(=O)C(=O)N3CCOCC3)CC2)cc1 (centres undefined)	none
CC(C)NC(=O)NC(=O)COC(=O)C1CC1	none (no result: mcGAS inh)
CC(=O)Oc1c(/C=C(\C#N)C(N)=O)[nH]c2ccccc12	NPYLR7 agonist 51 (no result: mcGAS inh)
Cc1cc(C)nc(SCc2ccc(C(=O)N3C4CCC3CC(Oc3ccccc3C(C)C)C4)cc2)n1 (centres undefined)	none
O=C1OC(=C2C(=O)C(=O)N(c3ccccc3)C2c2ccccc2)C=C1Nc1ccccc1 (centres undefined)	none (no result: mcGAS inh)
C=C(Br)CN(C)C(C)C(C)S(C)(=O)=O (centres undefined)	none (no result: mcGAS inh)
COc1ccc2oc(=O)c(-c3nnc(Nc4cc(Cl)ccc4OC)s3)cc2c1	NPYLR7 agonist 56
O=c1c(C=NC2CC2)c(-c2ccccc2)[nH]n1-c1nc2ccccc2s1	hcGAS lum 60
CC(=O)Oc1ccc2c(c1OC(C)=O)C(=O)c1ccccc1C2=O	none
O=C(Sc1cccc2cccnc12)c1ccccc1Cl	hcGAS lum 60, mcGAS inh 44
OC[C@H]1O[C@@H](n2cnc3c(NCc4ccco4)ncnc32)[C@H](O)[C@@H]1O	none
CCC(C)NC(=O)C(C)NC(=O)NC/C=C/c1ccccc1 (centres undefined)	none
Fc1ccc(-c2nc(N3CCN(c4ccc(C(F)(F)F)cn4)CC3)c3ccccc3n2)c(F)c1	none
O=C1C(C(c2ccco2)N2CCCC2)Sc2nc(-c3ccco3)nn21 (centres undefined)	none
S=c1[nH]nc(-c2cc(-c3cccs3)nc3ccccc23)o1	hcGAS lum 77 (no result: mcGAS inh)
O=[N+]([O-])c1cccc(C(Nc2nc3c(s2)CCCC3)c2ccc3cccnc3c2O)c1 (centres undefined)	hcGAS lum 42
Cc1cccc(OCCN2CCCC(O)(CN(C)C)C2)c1C (centres undefined)	none
CCc1cc(=O)[nH]c2n[nH]c(=S)n12	none (no result: mcGAS inh)
NCCc1ccc(O)c(O)c1	none
O=C(Nc1ccc(-c2nc3ccccc3o2)c(O)c1)c1ccc(Cl)cc1	none
O=C(CN1CCCCCC1)NCCn1nnc2ccccc21	none (no result: mcGAS inh)
Fc1cc(F)cc(C2C=C(c3ccco3)Nc3ncnn32)c1 (centres undefined)	NPYLR7 agonist 78 (no result: mcGAS inh)
CSc1ccc(C2CC(c3cccs3)=Nc3ncnn32)cc1 (centres undefined)	NPYLR7 agonist 124.3 (no result: mcGAS inh)
CC[n+]1c(-c2ccccc2)c2cc(N)ccc2c2ccc(N)cc21	hcGAS lum 56! (no result: mcGAS inh)
COc1ccccc1-c1cc(CN(C(=O)c2ccc([N+](=O)[O-])cc2)C2CC2)no1	none (no result: mcGAS inh)
N#C/C(=C\c1ccc(O)c(O)c1)C(=O)c1ccc(O)c(O)c1	none
Cc1ccc(CN2CCN(c3nc(-c4ccccc4)nc4c3CCC4)CC2)o1	none (no result: NPYLR7 agonist)
O=C1/C(=C/c2ccc3ccccc3n2)Oc2cc(O)ccc21	none (no result: mcGAS inh)
COc1cc(C2CN(C(=O)CC(C)(C)C)CC2C(=O)NCC(C)C)cc(OC)c1OC (centres undefined)	none (no result: mcGAS inh)
CC(C)(NC(=O)c1cccs1)C(=O)NC1CCN(Cc2ccccc2)C1 (centres undefined)	none (no result: mcGAS inh)
CCOCCCN(CC(=O)N(Cc1ccccc1)Cc1cccs1)C(=O)Nc1ccccc1Br	none (no result: NPYLR7 agonist)
COc1ccc(Nc2nnc(-c3cc4c(ccc5ccccc54)oc3=O)s2)c(OC)c1	none
O=C(C1=NOC2C(=O)N(c3cc(Cl)ccc3Cl)C(=O)C12)c1cccs1 (centres undefined)	none (no result: mcGAS inh)
CCN(CC)c1ccc(/C=C2\SC(=S)N(CCS(=O)(=O)O)C2=O)cc1	NPYLR7 agonist 137
OC=c1ccc2cccc3nc(C(F)(F)F)nc1c23	NPYLR7 agonist 76.8 (no result: mcGAS inh)
Nc1c(NC(=O)N2CCN(C3CCCC3)CC2)c(-c2ccc(Cl)cc2)nn1-c1ccccc1	hcGAS lum 164.0 (no result: mcGAS inh)
CN(C)CCNC(=O)CN1Cc2ccc(N3CCOCC3)nc2C1=O	none
Nc1c2ccccc2nc2ccccc12 (tested in a mixture with another compound)	hcGAS lum 54.5 (no result: mcGAS inh)
C=CCN1CCN(c2ccc(F)cc2F)C(=O)C1C (centres undefined)	none
O=C(CC(c1cccc([N+](=O)[O-])c1)c1c[nH]c2ccccc12)NC1CC1 (centres undefined)	NPYLR7 agonist 41
CC(=O)c1ccc(S(=O)(=O)NCCn2nc(-c3ccccc3)ccc2=O)cc1	none
CCCCCCc1ccc(C(=O)N2CCCC2C(=O)Nc2nnc(-c3ccc(Br)cc3)s2)cc1 (centres undefined)	none
CCOC(=O)c1ccc(N=c2oc3ccccc3cc2-c2nc3ccccc3[nH]2)cc1	none
CN1C(=S)N(c2ccc3c(c2)CCC3)C(=O)/C1=C/c1ccc(N(C)C)cc1	none
O=C1CSC(=S)N1N=Cc1ccc([N+](=O)[O-])o1	mcGAS inh 58.8
c1cnn(-c2nc(N3CCOCC3)nc(N3CCOCC3)n2)c1	none (no result: mcGAS inh)
C(/C=C/CC=Nc1ccccc1)=Nc1ccccc1	NPYLR7 agonist 66
COC(=O)c1ccc2c(c1)C1CC(C)(O2)N(c2ccc(C)c(C)c2)C(=O)N1 (centres undefined)	none
CCOc1ccc2cc(-c3nc4ccccc4s3)c(=O)oc2c1	none
N#CC1C(=N)SC(=N)C(C#N)C1c1cccs1 (centres undefined)	hcGAS lum 74, mcGAS inh 70
Cc1cccc(C(=O)NCCn2nc(-c3ccco3)ccc2=O)c1	none
COC(=O)CC1(NC(=O)c2cccc(Oc3ccncc3)c2)CCOCC1	none (no result: mcGAS inh)
O=c1c(-c2cc(O)c(O)c(O)c2)coc2cc(O)c(O)c(O)c12	hcGAS lum 71, mcGAS inh 82 (no result: NPYLR7 agonist)
COc1cc2c(C#N)c(N(CCO)CCO)nc(N)c2c(N)n1	hcGAS lum 56.3
CC1CCC2(CC1)NC(=O)N(CC(=O)N1CCC3CCCCC3C1)C2=O (centres undefined)	none (no result: mcGAS inh)
CCc1nc(Cl)c2c3c(sc2n1)CN(CC)CC3	none (no result: mcGAS inh)
Cc1cc(O)c(CN2CCOCC2)c2c1C(=O)/C(=C/c1cc3ccccc3o1)O2	none
COC(=O)c1ccc(C=CC(=O)c2ccc(O)c(OC)c2)cc1	mcGAS inh 43.8
CCCNC(=O)c1ccc(-c2ccc(OC)c(OC)c2)o1	none (no result: mcGAS inh)
O=C1c2ccccc2C(=O)C1c1nccc2ccccc12	none (no result: mcGAS inh)
CN(C)Cc1ccccc1Cc1ccccc1	none (no result: mcGAS inh)
O=C(COc1cc(Cl)ccc1Cl)Nc1ccc(-n2cnnn2)cc1	none
C[C@@H](NC(=O)/C(C#N)=C/c1ccc(O)c(O)c1)c1ccccc1	none
CCOc1cc(C=C(C#N)S(C)(=O)=O)ccc1OC	none
CCCc1[nH]n(-c2cccc(Cl)c2)c(=O)c1/C=C1\NC(=O)N(Cc2ccc(C)cc2)C1=O	none
Nc1ccc(-c2nc3cc(N)cc(Cl)c3o2)cc1	NPYLR7 agonist 118
O=c1cc(-c2ccccc2)n2c(=S)[nH]nc2[nH]1	hcGAS lum 64 (no result: mcGAS inh)
CCc1ccc(/C=C2\C(=O)NN(c3ccc(Cl)c(Cl)c3)C2=O)cc1	none
O=C(NC1CCCCC1)c1nnc2n1CCN(C(=O)c1ccc3occc3c1)C2	none (no result: mcGAS inh)

High-throughput results (PubChem)
